One test concerns T1, GRK3.
T1 construct: gene ADRBK2

For another test, the system named is T2, ERK2.
T2 construct: gene MAPK1

In a further test the test system is T3, ERK3.
T3 construct: gene MAPK6

The next test has as its system T4, ERK4.
T4 construct: gene MAPK4

Among the data in PMC5540273 (PLoS ONE, 2017) are Kd values, retold here.

Broadly, the Kd is the concentration at which binding is half-saturated.

Molecules are shown by their SMILES. A value given as a limit tells only on which side of the number the result lay.
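Further: kd values determined as follow-up on hits from a single-replicate KINOMEscan panel screen.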

Regarding `CS(=O)(=O)CCNCc1nc(-c2ccc3ncnc(Nc4ccc5c(cnn5Cc5ccccc5)c4)c3c2)cs1.Cl.Cl` [GW569716], the figures for the dissociation constant Kd with ERBB3 and in the test on ERBB4 were 0.069 µM and 0.0082 µM, respectively. For the compound `CS(=O)(=O)CCNCc1nc(-c2ccc3ncnc(Nc4ccc(OCc5ccccc5)c(Cl)c4)c3c2)cs1.Cl` [GW582764], the Kd with ERBB4 was 0.069 µM; with GRK3, greater than 10 µM. In the test with ERK2, `Cc1ccc(-c2nc(Nc3ccncc3)c3ccccc3n2)s1` [GSK189015] gave a dissociation constant (Kd) greater than 10 µM. With `CCn1c(-c2c(N)noc2C)nc2cnccc21` [SB-737856], in the test with ERK3, the Kd is greater than 10 µM. In the test on ERK3, `CC(=O)c1c(C)c2cnc(Nc3ccc(N4CCNCC4)cn3)nc2n(C2CCCC2)c1=O` came in with a dissociation constant Kd greater than 10 µM.

Consider `Cc1nccc(-c2c(-c3ccc(F)cc3)ncn2CCCN2CCOCC2)n1.Cl` [SB-282975], for which, in the test on ERK4, the Kd is greater than 10 µM. With `Cc1c(Cn2c3ccccc3n3c(=O)cc(N4CCOCC4)nc23)cccc1C(F)(F)F` [GSK2306394], in the test with ERK4, the dissociation constant (Kd) is greater than 10 µM. Consider `Cn1cnc2c(N)ncnc21` [SKF-97623], for which, in the test on FLT3-autoinhibited, the dissociation constant Kd was greater than 10 µM. For `O=C(Nc1n[nH]c2nc(-c3cccs3)c(Br)cc12)C1CC1` [SB-735297], the affinity with FLT3, expressed as Kd, was 0.15 µM. `CS(=O)(=O)Cc1ccc(Nc2nccc(-c3c(-c4cccc(NC(=O)C5CCCCC5)c4)nn4ncccc34)n2)cc1` [GSK350559]: in the test on FLT3, the Kd came out at 0.074 µM. As for `Cn1cncc1C(=O)NC1CCN(c2ccnc(Nc3ccc(F)cc3)n2)C1` (stereo not drawn) [GSK1379717], the Kd in the test on FLT4 is greater than 10 µM. In the test with GRK1, `CNc1nc(-c2ccc3c(N)n[nH]c3c2)cc(N2C[C@@H](C(=O)Nc3ccccc3)CC[C@H]2C)n1` [GSK2298859] returned a dissociation constant Kd greater than 10 µM. For `COC(=O)C(Cc1ccccc1)NC(=O)NC1CCN(c2ccnc(Nc3ccc(F)cc3)n2)C1` (stereo not drawn) [GSK1379714], in the test on GRK1, the Kd is greater than 10 µM.
